Screening results (PubChem)
hgDAF12 agonist: agonists of H. glycines DAF-12 nuclear receptor; HEK293 GAL4-hgDAF12 UAS-luciferase reporter, agonist luminescence; normalized to butyrate control; activation, % at 6.8 µM; hit rate 1.8% among 370,000;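 active = activation above a cutoff set at the mean of all screened compounds plus 3 SD, cut at about 10% in these data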;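 also: 0% = DMSO wells and 100% = sodium butyrate wells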
hcDAF12 agonist: activators of H. contortus DAF-12 nuclear receptor | HEK293 hcDAF-12 lit1-tk-luc reporter, luminescence; 0% DMSO, 100% Δ7-dafachronic acid | activation, % at 6.8 µM | hit rate 1.4% among 370,000;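 active = activation above the mean of all tested compounds plus 3 SD, cut at about 5.5% in these data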;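 also: 100% = response to 3 µM Δ7-dafachronic acid high control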
DAX1 inh-1: inhibitors of DAX1 repression of SF-1 activated StAR promoter; HEK293T StAR-luciferase reporter, SF-1/DAX-1 repression relief; inhibition, % at 6.8 µM; hit rate 1.1% among 370,000;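 active = inhibition above the mean over all tested compounds plus 3 SD, cut at about 3.6% in these data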;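 also: 0% = DAX-1 cells with DMSO and 100% = cells lacking DAX-1 with DMSO; higher inhibition means more luminescence from relief of DAX-1 repression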
DAX1 inh-2: NR0B1 (DAX1) inhibition; P51843; HEK293 Gal4-DAX1 luciferase reporter, luminescence; inhibition, % at 6.75 µM; hit rate 0.99% among 340,000;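 active = inhibition above the mean over all tested compounds plus 3 SD, cut at about 4.2% in these data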;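 also: 0% = DAX1-transfected cells with DMSO and 100% = empty-vector control cells with DMSO; inhibition shows as a rise in luminescence from relieved DAX1 repression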
ssDAF-12 act: S. stercoralis DAF-12 activation, primary screen | HEK293 ssDAF-12/GRIP1 lit1-tk-luc reporter, luminescence; % of 3 µM dafachronic acid response | hit rate 1% among 370,000 | activation, % at 6.8 µM;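 active = activation above the mean over all tested compounds plus 3 SD, cut at about 0.9% in these data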;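 also: 0% = DMSO-only wells and 100% = 3 µM delta7-dafachronic acid wells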
LXR ag: LXR-beta agonism as hcDAF-12 counter-screen. shares compounds with hcDAF12 agonist. HEK293 Gal4-LXR tk-luc reporter, luminescence, 24 h; normalized: DMSO 0%, positive control 100%. 3,400 tested, under 10 active. activation, % at 6.8 µM;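 active = mean percent activation of the reporter above a cutoff set as the average over tested compounds plus their standard deviation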
Target sequence (P55055 whole entry, looked up, the tested form may be a part): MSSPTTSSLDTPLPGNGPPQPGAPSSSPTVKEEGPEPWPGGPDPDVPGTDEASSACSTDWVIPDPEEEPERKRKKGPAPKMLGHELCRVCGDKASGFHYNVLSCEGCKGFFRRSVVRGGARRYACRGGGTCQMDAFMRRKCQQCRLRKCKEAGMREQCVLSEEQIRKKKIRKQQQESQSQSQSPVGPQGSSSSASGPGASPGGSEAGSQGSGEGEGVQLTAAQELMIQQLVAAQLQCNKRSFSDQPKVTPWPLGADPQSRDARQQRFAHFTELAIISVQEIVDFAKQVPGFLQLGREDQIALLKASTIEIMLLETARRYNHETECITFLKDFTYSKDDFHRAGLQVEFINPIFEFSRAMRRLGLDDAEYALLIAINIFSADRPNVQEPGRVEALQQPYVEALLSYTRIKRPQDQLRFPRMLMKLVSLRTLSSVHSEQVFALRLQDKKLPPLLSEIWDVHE
hcDAF12 conf: hcDAF-12 agonism, confirmation assay | hit rate 61% among 3,400 | activation, % at 6.8 µM | AID 743032 | HEK293 hcDAF-12 lit1-tk-luc reporter, luminescence; % of Δ7-dafachronic acid response | shares compounds with hcDAF12 agonist;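 active = mean activation across triplicate tests above the threshold derived from the earlier primary screen, cut at about 5.5% in these data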;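 also: 0% = DMSO only wells and 100% = 3 µM Δ7-dafachronic acid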
An asterisk follows results filed as active. Rows were chosen to be rich in hits. Some 4.1% of all compounds tested hit in one or more screens of this group.

`COCCN(Cc1cc2cc(C)ccc2nc1Cl)C(=O)Nc1ccccc1OC` gave hgDAF12 agonist 2, hcDAF12 agonist -1, DAX1 inh-1 0, DAX1 inh-2 1 and ssDAF-12 act -1.
Screening COc1cc(/C=N/N(c2ccccc2)c2ccccc2)ccc1O returned hgDAF12 agonist 1, hcDAF12 agonist 0, DAX1 inh-1 0, DAX1 inh-2 1 and ssDAF-12 act 0.
`COc1ccc(/C(N)=N/OC(=O)Cc2cccs2)cc1OC` gave hgDAF12 agonist 9, hcDAF12 agonist 14*, DAX1 inh-1 1, DAX1 inh-2 -1, ssDAF-12 act 1, LXR ag 0 and hcDAF12 conf 3.
Cc1ccc(NC(=O)c2c(Cl)n(C)c3ccccc23)cc1 was read as hgDAF12 agonist 10, hcDAF12 agonist 7.0*, DAX1 inh-1 0, DAX1 inh-2 1, ssDAF-12 act 1.1*, LXR ag 0 and hcDAF12 conf 11*.
For O=c1c2ccccc2cnn1-c1ccc(Cl)cc1 the results were hgDAF12 agonist 17*, hcDAF12 agonist 12*, DAX1 inh-1 3, DAX1 inh-2 1, ssDAF-12 act 1.9*, LXR ag 2 and hcDAF12 conf 10*.
Screening COc1ccc(-c2nnc(-c3cc4ccccc4oc3=O)o2)cc1 returned hgDAF12 agonist 2, hcDAF12 agonist 1, DAX1 inh-1 1, DAX1 inh-2 0 and ssDAF-12 act -1.
For O=C(CCc1ccccc1)N[C@H]1[C@@H](OC(=O)c2cnccn2)CCC[C@]12C(=O)N(Cc1ccccc1)c1ccccc12 the results were hgDAF12 agonist -1, hcDAF12 agonist -1, DAX1 inh-1 0 and ssDAF-12 act -1.
Screening Oc1cccc2ccc(/C=C/c3c(F)cccc3Cl)nc12 returned hgDAF12 agonist 18*, hcDAF12 agonist 9.5*, DAX1 inh-1 3.7*, DAX1 inh-2 4, ssDAF-12 act 2.0*, LXR ag 1 and hcDAF12 conf 9.6*.
For CCOc1ccc(NC(=O)C(C)Oc2ccccc2C(=O)Nc2ccc(C)c(Cl)c2)cc1 (stereo not given) the results were hgDAF12 agonist 8, hcDAF12 agonist 7.0*, DAX1 inh-1 0, DAX1 inh-2 0, ssDAF-12 act 1, LXR ag 0 and hcDAF12 conf 7.4*.
For Cc1ccccc1N=Nc1c(N)[nH]n(-c2ccccc2)c1=O the results were hgDAF12 agonist 8, hcDAF12 agonist 6.8*, DAX1 inh-1 2, ssDAF-12 act 1, LXR ag 1 and hcDAF12 conf 5.
`COc1ccc2[nH]cc(C(=O)CN3CCCC(C)C3)c2c1` (stereo not given) gave hgDAF12 agonist 3, hcDAF12 agonist 0, DAX1 inh-1 0, DAX1 inh-2 -1 and ssDAF-12 act -1.
For Cc1ccc(C(=O)NCc2ccccc2F)cc1S(=O)(=O)N1CCCC1 the results were hgDAF12 agonist 0, hcDAF12 agonist -2, DAX1 inh-1 0, DAX1 inh-2 1 and ssDAF-12 act -1.
Cc1cccnc1Nc1nc(-c2ccccn2)cs1 was read as hgDAF12 agonist 3, hcDAF12 agonist 1, DAX1 inh-1 -3, DAX1 inh-2 -5 and ssDAF-12 act -1.
O=C(O)c1cc(N/N=C/c2c[nH]c3ccccc23)ccc1Cl was read as hgDAF12 agonist 2, hcDAF12 agonist 8.6*, DAX1 inh-1 0, DAX1 inh-2 2, ssDAF-12 act 3.2*, LXR ag 0 and hcDAF12 conf 10*.
`Cc1cc(-c2nc(-c3ccc(C(C)(C)C)cc3)no2)no1` gave hgDAF12 agonist 9, hcDAF12 agonist 2, DAX1 inh-1 1, DAX1 inh-2 1 and ssDAF-12 act -1.
`Cc1ccc(/C=C2\OC(=O)c3ccccc32)cc1` gave hgDAF12 agonist 10, hcDAF12 agonist 8.4*, DAX1 inh-1 1, DAX1 inh-2 2, ssDAF-12 act 0, LXR ag 1 and hcDAF12 conf 8.5*.
For COc1ccccc1NC(=O)Nc1ccc2c(c1)nnn2C the results were hgDAF12 agonist 0, hcDAF12 agonist 2, DAX1 inh-1 2, DAX1 inh-2 1 and ssDAF-12 act -1.
Screening CNc1cc([N+](=O)[O-])ccc1N/C=C/C(=O)c1cccs1 returned hgDAF12 agonist 3, hcDAF12 agonist 8.9*, DAX1 inh-1 2, DAX1 inh-2 1, ssDAF-12 act 1, LXR ag 0 and hcDAF12 conf 5.
For Cn1c(NC(=O)/C=C/c2ccccc2)cc(=O)n(C)c1=O the results were hgDAF12 agonist 2, hcDAF12 agonist 11*, DAX1 inh-1 1, DAX1 inh-2 4.8*, ssDAF-12 act 1.3*, LXR ag 1 and hcDAF12 conf 6.3*.
COC(=O)[C@]12C[C@H](CC(=O)N3CCN(C(=O)C4CC4)CC3)C(=O)N(Cc3ccccc3)C1=C[C@H](C(C)(C)C)O[C@@H]2C was read as hgDAF12 agonist 0, hcDAF12 agonist -1, DAX1 inh-1 1 and ssDAF-12 act -1.
For Cc1ccc(N=Nc2[nH]c3ccccc3c2O)cc1 the results were hgDAF12 agonist 13*, hcDAF12 agonist 9.5*, DAX1 inh-1 2, DAX1 inh-2 3, ssDAF-12 act 1, LXR ag 1 and hcDAF12 conf 12*.
COC(=O)[C@@]12CCCCC=C1N(CCc1ccc(Cl)cc1)C(=O)[C@H]2CC(=O)NCc1cccc(C(F)(F)F)c1 was read as hgDAF12 agonist 1, hcDAF12 agonist -1, DAX1 inh-1 -2 and ssDAF-12 act -1.
Screening COc1ccc(CNC(=O)C[C@H]2C[C@H](C(=O)N(C(C)C)C(C)C)[C@@]3(C)c4[nH]c5cc(-c6ccco6)ccc5c4CCN3C2=O)cc1OC returned hgDAF12 agonist -3, hcDAF12 agonist -2, DAX1 inh-1 -1, DAX1 inh-2 -2 and ssDAF-12 act -1.
`Cc1ccnc(NC(=O)Nc2cccc(F)c2)c1` gave hgDAF12 agonist 17*, hcDAF12 agonist 16*, DAX1 inh-1 3.7*, DAX1 inh-2 -1, ssDAF-12 act 1.5*, LXR ag 2 and hcDAF12 conf 15*.
For Nn1c(SCc2ccccc2)nc2c(cnn2-c2ccccc2)c1=O the results were hgDAF12 agonist 2, hcDAF12 agonist 2, DAX1 inh-1 1, DAX1 inh-2 0 and ssDAF-12 act -1.
For NNc1nc(-c2ccccc2)nc2sc3c(c12)CCCC3 the results were hgDAF12 agonist 3, hcDAF12 agonist 7.8*, DAX1 inh-1 2, DAX1 inh-2 3, ssDAF-12 act 1, LXR ag 2 and hcDAF12 conf 19*.
